# According to PubChem BioAssay AID686979 (National Center for Advancing Translational Sciences (NCATS), 2013):
# In all, about 420,000 compounds went through this assay and about 50,000 (12%) were called active. Roughly 26% stayed inconclusive and do not appear here. The call rests on the fitted dose curve; in most records, active means well fitted inhibition curve with a large enough effect; inconclusive means small, poorly fitted or top-dose-only effect; inactive means flat fitted curve, though single readings scatter. The sample as a whole holds a higher share of actives than the screen did.
# Test: qHTS for Inhibitors of human tyrosyl-DNA phosphodiesterase 1 (TDP1): qHTS in cells in presence of CPT; further: nearly all actives have a fitted effect of over 55% in size
# Details: chicken DT40 Tdp1-/-;hTDP1 cells + 20 nM CPT, ATP luminescence, 48 h; series mostly up to 46.2 µM; activity change, negative = growth inhibition: at the top concentration
# Procedure, shortened: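 Cell growth measured by CellTiter-Glo luminescence after a minimum 48 h, 37 C compound exposure with 20 nM CPT in Tdp1-knockout DT40 cells stably expressing hTDP1, seeded 400/well; qHTS titration format.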
# On the % scale 0 is the no-effect control and ±100 the full control effect; potency means the concentration at half of the fitted maximal effect.
Compound,"activity change, negative = growth inhibition",Potency
CC1CN(C(=S)Nc2ccc(S(N)(=O)=O)cc2)CC(C)O1 (stereo not drawn),-15.7% (inactive),
Cc1ccc(CN2CCN(/N=C/c3ccco3)CC2)c(C)c1,-24% (inactive),
O=S(=O)(N1CCOCC1)N1CCN(c2ccccc2F)CC1,-7.59% (inactive),
CCCNc1ncnc2sc(C)c(C)c12,,16.4 µM (active)
N#C/C(=C\c1ccccc1)c1n[nH]c(Cn2cncn2)n1,-9.22% (inactive),
CCCCCNC(=O)C1c2ccccc2Oc2ccccc21,-6.61% (inactive),
c1ccc2sc(NN=C3CCCC3)nc2c1,-10.2% (inactive),
CCc1nc2ccc(C(=O)N(C)Cc3ccco3)cn2c1N(C)C(=O)Cc1ccccc1,-1.23% (inactive),
COc1ccccc1C1CCN(c2ccc([N+](=O)[O-])cn2)CC1,-0.392% (inactive),
O=C(c1cc(S(=O)(=O)N2CCOCC2)ccc1Cl)N1CCOCC1,11% (inactive),
Clc1ccc(C2CC(c3cccs3)n3ncnc3N2)cc1Cl (stereo not drawn),-15.9% (inactive),
CCCC12CN3CC(CCC)(CN(C1)C3c1c[nH]c3ccc(OC)cc13)C2=O (stereo not drawn),,18.4 µM (active)
Cc1ccc(NC(=O)NCC(c2cccnc2)N2CCOCC2)cc1 (stereo not drawn),-6.59% (inactive),
Cc1ccc(C(=O)N/C(=C\c2ccc(F)cc2)C(=O)NCCN2CCOCC2)cc1,2.67% (inactive),
CCN1/C(=C\c2ccc3ccccc3[n+]2CC)Sc2cc(C)ccc21,,0.184 µM (active)
COc1ccccc1C1C(C(N)=O)=C(C)Nc2nc(CCCO)nn21 (stereo not drawn),-0.304% (inactive),
Cc1c(NC(=O)Nc2ccc(F)c(Cl)c2)c(=O)n(-c2ccccc2)n1C,-2.31% (inactive),
Cc1ccc(NC(=O)c2oc(=O)c3ccccc3c2-c2ccccc2)c(C)c1,,23.1 µM (active)
O=C(CCCC(=O)N1CCN(c2cccc(Cl)c2)CC1)c1ccccc1,,14.6 µM (active)
CCOc1cc(C)c(Cl)cc1S(=O)(=O)n1nnc2ccccc21,-14.4% (inactive),
O=C(OCc1cn(-c2ccc(Cl)c(Cl)c2)nn1)c1ccccc1Cl,-12.9% (inactive),
O=C(COc1ccc(Cl)cc1)NC(=S)Nc1ccccc1N1CCOCC1,8.34% (inactive),
CCOc1ccc(NC(=S)N2CCC(NC(=O)c3ccccc3)CC2)cc1,10.3% (inactive),
CC(=O)N[C@H]1[C@H]([C@H](O)[C@H](O)CO)OC(C(=O)O)=C[C@@H]1O,-10.2% (inactive),
CC(C)Oc1ccc(/C=N/NC(=O)c2nnn(-c3nonc3N)c2CN(C)C2CCCCC2)cc1,-4.96% (inactive),

Compound,"activity change, negative = growth inhibition",Potency
COc1ccc(S(=O)(=O)N2CCOCC2)cc1C(=O)NC1CCCCC1,-6.97% (inactive),
CCCNC(=O)C1(C)CCN(C(=O)c2cc(F)ccc2C)C1 (stereo not drawn),-11.1% (inactive),
COc1ccccc1NC(=O)C1=C(C)Nc2ncnn2C1c1sccc1C (stereo not drawn),-19.7% (inactive),
COc1cc(/C=C2\CCCc3c2nc2ccccc2c3C(=O)O)cc(Cl)c1O,5.4% (inactive),
CCC(C)NC(=O)Cn1c(=O)n(-c2ccc(Cl)cc2)c(=O)c2c3c(sc21)CCCC3 (stereo not drawn),-16.5% (inactive),
COC(=O)c1ccc(CNC(=O)C2CCC(=O)N(Cc3cccc(F)c3)C2)cc1 (stereo not drawn),1.7% (inactive),
CCOc1ccc(C(=O)Nc2c3c(nn2-c2ccccc2)CS(=O)(=O)C3)cc1,-2.2% (inactive),
COc1ccc(C2C(=O)N(C3CCCCCC3)CC(=O)N2CCc2ccc(Cl)cc2)cc1OC (stereo not drawn),,23.1 µM (active)
CC(C)CCNC(=O)CC1C(=O)N(Cc2ccccc2)C(C)c2nc3ccccc3n21 (stereo not drawn),-13.9% (inactive),
COc1ccc(C(=O)CSc2nnc(-c3ccco3)o2)cc1,-1.34% (inactive),
CCN(CC)S(=O)(=O)c1ccc(OC)c(NC(=O)CCc2c(C)noc2C)c1,1.45% (inactive),
CCc1cc2c(cc3c(=O)n(CC(=O)N4CCN(c5cc(Cl)ccc5C)CC4)ncn32)s1,-19.2% (inactive),
CC1CN(CC(=O)NC(C)c2ccccc2)CC(C)O1 (stereo not drawn),1.9% (inactive),
FC(F)(F)c1ccnc(Oc2ccc(C3=NCCS3)cc2)c1,-0.223% (inactive),
O=C(CCc1nc2ccccc2c(=O)[nH]1)OCC(=O)c1cccc(Cl)c1,-1.52% (inactive),
O=C(NC1CCN(Cc2ccccc2)CC1)c1c(F)cccc1F,-5.75% (inactive),
CCN(CCCNC(=O)CCn1c(=O)[nH]c2ccsc2c1=O)c1ccccc1,6.83% (inactive),
Cc1ccc(S(=O)(=O)NCC2CCC(C(=O)N3CCOCC3)CC2)cc1 (stereo not drawn),11.6% (inactive),
O=C(O)CC1S/C(=N\N=C/c2ccccc2O)N(c2ccc(O)cc2)C1=O (stereo not drawn),0.955% (inactive),
CCOC1CS(=O)(=O)CC1OCC (stereo not drawn),-5.04% (inactive),
O=C(Cn1nnc(N2CCCCC2)n1)c1ccc(Cl)c(Cl)c1,-16% (inactive),
Cc1ccc(/C=C/C(=O)Nc2ccc([N+](=O)[O-])c(NC(=O)/C=C/c3ccc(C)o3)c2)o1,,11.6 µM (active)
O=C(Nc1ccccc1Cl)Nc1cccc2cccnc12,-28.4% (inactive),
O=c1onc(-c2c(F)cccc2F)n1-c1ccccc1Cl,-18.9% (inactive),
COc1cccc(NC(=O)C2C(c3ccccc3)C2(Cl)Cl)c1 (stereo not drawn),,29.1 µM (active)

Compound,"activity change, negative = growth inhibition",Potency
C[C@]12CCC(=O)C=C1C=CC1C2CC[C@@]2(C)C1CC[C@@]21CCC(=O)O1 (stereo partly drawn),,20.6 µM (active)
O=C(COC(=O)c1cccc(Cl)c1Cl)NC1CCCCCC1,-6.28% (inactive),
COc1cn(CC(=O)Nc2cccc(C)c2C)c(CN2CCCCC2)cc1=O,-3.13% (inactive),
CC(Oc1ccc(Br)cc1)C(=O)NC1CCCCCC1 (stereo not drawn),-21.9% (inactive),
CCOC(=O)c1cccc(NC(=O)CCc2c(C)nc3ncnn3c2C)c1,3.12% (inactive),
Fc1ccc(Nc2nnns2)cc1,-18.8% (inactive),
CCCn1c(N)c(C(=O)CSc2nnc(-c3cccnc3)n2-c2ccc(C)cc2C)c(=O)[nH]c1=O,-6.68% (inactive),
O=C(NCc1cccnc1)c1ccc2nc([C@@H]3O[C@H](CO)[C@H](O)[C@H](O)[C@H]3O)[nH]c2c1,17.8% (inactive),
Cc1cc(C)n2nc(C(=O)Nc3cccc(S(=O)(=O)N4CCOCC4)c3)nc2n1,-1.26% (inactive),
O=C(c1ccco1)N1CCN(C(=O)c2cc(-c3ccccc3F)no2)CC1,-22.9% (inactive),
COc1ccc(S(=O)(=O)N(CCCN2CCCC2=O)Cc2cc3c(C)ccc(C)c3[nH]c2=O)cc1,-28.9% (inactive),
CCOP(=O)(OCC)C(Nc1ccc([N+](=O)[O-])cc1)c1ccc(Cl)cc1 (stereo not drawn),-22% (inactive),
Cc1ccc2nc(-c3cccc(Br)c3)cc(C(=O)Nn3cnnc3)c2c1,4.04% (inactive),
CC(=O)Nc1ccc(C(=O)N(C2=NC(C)CS2)c2ccc(Cl)cc2)cc1 (stereo not drawn),2.95% (inactive),
OCC[C@H]1C[C@H](O)[C@@H](O)[C@]2(CCCCO2)O1,-0.0748% (inactive),
O=C(Nc1cccc(F)c1)NC1CCCCCCC1,,18.4 µM (active)
Cc1ccc(C)c(NC(=O)CCC(=O)N/N=C2/CC(=O)CC(C)(C)C2)c1,-5.64% (inactive),
CC(C)Cc1nnc(NC(=O)CCNC(=O)c2ccccc2Cl)s1,-10% (inactive),
C=C1C(=C/C=C2\CCC[C@]3(C)[C@@H]([C@H](C)CCCC(C)(C)O)CC[C@@H]23)C[C@@H](O)C[C@@H]1O,,9.44 µM (active)
COc1ccc(C)cc1N(C)C(=O)c1c(C)oc2ncnc(N3CCOCC3)c12,24.5% (inactive),
CCCCOP(=O)(c1ccc(N(C)C)cc1)C(O)c1cc(OC)ccc1OC (stereo not drawn),-8.33% (inactive),
CCC(C)N(C(=O)COC(=O)C1C(C(=O)OC)=C(C)NC(C)=C1C(=O)OC)C1CCS(=O)(=O)C1 (stereo not drawn),0.101% (inactive),
Cc1ccc(Nc2nc(CSc3nnnn3-c3ccccc3)cc(=O)[nH]2)cc1,,23.1 µM (active)
O=C(O)c1cc(S(=O)(=O)N(Cc2ccccc2)c2ccccc2)ccc1Cl,14.8% (inactive),
O=S(=O)(c1ccc(Br)cc1)N1CCC(c2nc3ccccc3[nH]2)CC1,,18.4 µM (active)

Compound,"activity change, negative = growth inhibition",Potency
Cc1ccc(N2CC(C(=O)Nc3cc(Cl)ccc3-n3cncn3)CC2=O)cc1 (stereo not drawn),-11.7% (inactive),
CC1=CC=CC2=N/C(=N\S(=O)(=O)c3ccc(F)cc3F)c3ccccc3CN12,-4.68% (inactive),
O=c1[nH]c2cccnc2n1-c1ccc([N+](=O)[O-])cc1,-6.6% (inactive),
COCCN1CCn2c(nc3cc(NS(C)(=O)=O)ccc32)C1,-0.0281% (inactive),
C=C(C)CNC(=S)/N=c1\scc(C)n1CC,,18.4 µM (active)
CC(C)NC(=O)N1CC[C@@]2(CCCN(C(=O)c3cccc(F)c3)C2)C1,2.88% (inactive),
Cc1cc(NS(=O)(=O)c2ccc(NC(=O)c3cccc(OC(F)F)c3)cc2)nc(C)n1,-6.62% (inactive),
COCCNC(=O)c1cc2c(Br)ccc(Br)c2nc1N,1.46% (inactive),
CCOc1cc(/C=N/NC(=O)CN2CCCCC2)ccc1O,17.3% (inactive),
Cc1ccc(OCC(=O)Nc2ccc(N3CCN(C(=O)c4ccco4)CC3)cc2)c(C)c1,,16.4 µM (active)
O=C(CN1CCN(c2ccc(F)cc2)CC1)Nc1ccccc1,-6.14% (inactive),
CCCC1OC23CCCCC2C(C#N)(C#N)C1(C#N)C(=N)O3 (stereo not drawn),,5.8 µM (active)
CCCCn1c(N)c(N(CCOC)C(=O)COc2c(C)cccc2C)c(=O)[nH]c1=O,-13.4% (inactive),
CCOc1cccc2cc(-c3cn4c(n3)sc3cc(C)ccc34)c(=O)oc12,-17.8% (inactive),
O=c1cc(CSc2ncn[nH]2)[nH]c2ccc(F)cc12,-18.6% (inactive),
COc1ccccc1N1CCN(/N=C\C(Br)=C\c2ccccc2)CC1,,8.2 µM (active)
CC(C)Nc1nnc(SCC(=O)/C=C2\N(C)c3ccccc3C2(C)C)s1,,16.4 µM (active)
Cc1ccc(Nc2ccc(C(N)=O)cc2[N+](=O)[O-])cc1,-2.34% (inactive),
CC(=O)C1=C(C)NC(=O)NC1c1cc(Br)ccc1OCC#N (stereo not drawn),-0.357% (inactive),
CC1CCN(S(=O)(=O)c2ccc3[nH]c(=O)ccc3c2)CC1,-2.79% (inactive),
Cc1nc2ccc(C(=O)N/N=C/c3ccc(O)cc3)cc2[nH]1,4.58% (inactive),
CC(C)c1nc(SCC(=O)NC(=O)NC(C)(C)C)n[nH]1,-1.92% (inactive),
CSc1ccccc1NC(=O)c1cc(Cl)sc1Cl,-3.36% (inactive),
